Hits are enriched below; roughly 21% of the tested compounds scored in any of these assays.
Pf growth 96h – inhibits malaria parasite growth, 96 h | P. falciparum luciferase reporter growth, 96 h | Potency, µM (top dose mostly 28.7 µM), most hits filed as inhibitors | 320,000 tested, 6.9% active | AID 504834
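Delayed-death screen, second-generation endpoint: infected erythrocytes, 2% hematocrit, 0.05% parasitemia final; 96 hours at 37 C, 5% CO2; luciferase detection reagent; luminescence decrease equals reduced growth.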
HCV inh – blocks hepatitis C virus. Huh7.5.1 HCVcc-Cre infection, luciferase reporter, 44 h. 340,000 tested, 3.4% active. Potency, µM (series often up to 41.8 µM), actives largely listed as inhibitors
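Infectious HCVcc-Cre (~0.5 moi) was added to cells just after compound, with cells seeded 4 h earlier at 1,000 per well. Luciferase activity after 44 h culture reported infection; substrate was incubated 15 min at room temperature before reading.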
Cycloheximide cs – counter-screen for Shiga toxin inhibitors: cycloheximide protein synthesis inhibition | cell reporter, cycloheximide protein synthesis inhibition counterscreen | max response, % | 300,000 tested, 12% active | AID 2314; in the data active = max response mostly above about 13%, no sharp cut-off; inactive = mostly below about 14%; note: read at 38.3 µM for the half of the compounds with a filed dose
Shiga toxin inh – blocks Shiga toxin action in Vero cells; Vero cells, Shiga toxin protein synthesis inhibition reporter; inhibition, % at 38.7 µM; 290,000 tested, 9.2% active; AID 2315; in the data active = inhibition mostly above about 28%, no sharp cut-off; inactive = mostly below about 43%
Pf growth 48h – inhibits P. falciparum growth in the first generation, 48 h. Potency, µM (titrated, usually from 28.7 µM), usual class: inhibitors. P. falciparum luciferase growth in erythrocytes, 48 h. 310,000 tested, 5.9% active
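A one-generation exposure of luciferase-tagged malaria parasites in RPMI 1640/Albumax erythrocyte culture, 37 C and 5% CO2. Inhibition is inferred from decreased luminescence after adding detection reagent.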
HCMV inh – inhibitors of human cytomegalovirus. HFF cells, HCMV-luciferase reporter, 72 h; hits give low values. activity change, negative = inhibition, % at 57.5 µM. 410,000 tested, 4.5% active. AID 1259415; in the data active = activity change below about -60%; inconclusive = no clear call, values can overlap the other calls; inactive = above about -39%
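Two compound doses tested in HFFs infected with HCMV-luciferase, MOI 1 PFU/cell, 72 h at 37C. Lysate luminescence read with OneGlo; data normalized against buffer-only and 10uM Salinomycin inhibitor controls.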
Numbers stand for hits; . = inactive; ? = inconclusive; / = not tested or not shown; [ ] = dose if it differs, or a comment. Unless noted, calls come from the whole dose curve; as a rule, active = well fitted inhibition curve with a large enough effect; inconclusive = small, poorly fitted or top-dose-only effect, or another doubt; inactive = no such curve, though single readings can be large or run the other way.

SMILES | Pf growth 96h | HCV inh | Cycloheximide cs | Shiga toxin inh | Pf growth 48h | HCMV inh
O=S(=O)(c1cccc(Br)c1)N1CCN(c2ccnc3cc(Cl)ccc23)CC1 | 1.9µM | ? | . | . | 3.7µM | ?
Cc1ccc(NC(=O)c2ccc(OC(F)F)cc2)cc1S(=O)(=O)N(C)C | ? | 7.9µM | 29 | . | . | -95
COc1ccc(CNC(=O)C2(CC3CC(c4ccccc4)=NO3)CCN(C(=O)OC(C)(C)C)CC2)cc1 (stereo unspecified) | / | . | / | / | / | .
Cc1csc(N/N=C\c2cccnc2)n1 | . | . | 58 | 91 | . | .
Cc1cc(C)cc(OCC(=O)Nc2ccc(-c3nc4ccccc4s3)cc2)c1 | / | / | / | / | / | .
CC1(c2ccccc2)NC(=O)N(CC(=O)Nc2ccc(C(N)=O)cc2)C1=O (stereo unspecified) | . | . | . | . | . | -62
CCOC(=O)c1c(NC(=O)COc2ccccc2C#N)sc2c1CC(C)(C)NC2(C)C | 5.2µM | / | . | . | 12µM | ?
Cc1sc2ncnc(N/N=C/c3ccccc3O)c2c1C | . | ? | 36 | 34 | 2.9µM | -101
Cn1nc(C(F)(F)F)c(-c2cccc(C(F)(F)F)c2)c1NC(=O)c1ccco1 | . | . | . | . | ? | -71
COC(=O)CCC(=O)Nc1cc(OC)c(OC)cc1Cc1nccc2cc(OC)c(OC)cc12 | . | . | . | . | . | .
CC(=O)c1ccc(N2CCN(C(=O)c3cc(-c4ccncc4)nc4ccc(Br)cc34)CC2)cc1 | . | . | . | . | 13.1µM | .
O=S(=O)(c1ccc(Br)cc1)c1nc(-c2ccco2)oc1SCc1ccccc1Cl | / | / | / | / | / | .
Cc1ccc(S(=O)(=O)Nc2c(C)n(C)n(-c3ccccc3)c2=O)cc1C(=O)OCC(=O)N1CCCC(C)C1 (stereo unspecified) | . | . | . | . | . | .
CC(C)(C)NC(=O)Cn1cc(C(=O)c2ccccc2F)c2ccccc21 | / | . | . | . | . | .
Cc1ccc(Cc2cc(-c3ccc(C)cc3)n[nH]c2=O)cc1 | . | ? | 40 | 52 | . | .
CCOC(=O)c1c(-c2cc(OC)c(OC)c(OC)c2)csc1N | / | / | / | / | / | .
Oc1ccc(-c2csc(Nc3ccccn3)n2)cc1 | ? | . | 43.2 | 122.0 | . | .
CC1(C(=O)Nc2cccc3c2CCCC3)CCN1C(=O)Cc1ccccc1Cl (stereo unspecified) | / | / | / | / | / | .
CC#CCOCC1CNC(=O)O1 (stereo unspecified) | / | / | / | / | / | .
CC(C)c1ccc(C2NC(=O)c3ccccc3O2)cc1 (stereo unspecified) | . | . | 19.3 | 101.1 | . | .
CCCc1c(C)nc2ccccc2c1SCCC#N | ? | ? | . | . | ? | -85
CCn1c(C)nc2cc(C(=O)N/N=C/c3ccc(O)cc3)ccc21 | . | . | . | . | . | .
COc1ccc(-c2cc(C(=O)N3CCCC3)c3ccccc3n2)cc1 | 3.7µM | . | 36.4 | 44.8 | . | .
CCOC(=O)c1c(S(=O)(=O)N2CCC(C(=O)N3CCN(c4cccc(C)c4C)CC3)CC2)c(C)n(C)c1C | / | / | / | / | / | .
O=C(Nc1cccc(S(=O)(=O)N2CCCCCC2)c1)C1CCN(C(=O)c2ccc(Cl)cc2)CC1 | . | ? | / | / | ? | ?
SMILES | Pf growth 96h | HCV inh | Cycloheximide cs | Shiga toxin inh | Pf growth 48h | HCMV inh
Cc1ccc(C(C)C)c(OCCCn2c(=O)oc3ccccc32)c1 | / | / | / | / | / | .
N/C(=N\OC(=O)c1ccoc1)c1ccc(Br)cc1 | . | . | 74 | 90 | . | .
COc1ccccc1NC(=O)NCC1CC1(Cl)Cl (stereo unspecified) | ? | . | . | . | . | .
O=C(N/N=C/c1ccc(OCc2ccccc2)cc1)c1ccco1 | 3.7µM | . | 36 | 55 | 1.9µM | .
Brc1ccc2nc(CSc3ncn[nH]3)cn2c1 | . | . | 16 | 84 | . | .
Fc1ccc(Cn2c(SCc3ccc(F)c(F)c3)nnc2C(F)(F)F)cc1 | . | ? | 14.0 | 45.2 | . | .
O=[N+]([O-])c1ccc(NC(=S)NCCc2ccccc2)cc1 | . | ? | 28.2 | 63.7 | ? | -96.5
Cc1ccc(NC(=O)c2nc(S(C)(=O)=O)ncc2N(Cc2ccc(C(C)(C)C)cc2)Cc2ccco2)cc1C | / | / | / | / | / | .
CC(=O)Nc1ccc2c(c1)N(C(=O)CN(C)C)c1ccccc1CC2 | . | . | . | . | / | .
COCCN1CCN(c2cc(-c3ccccc3)nc3cc(-c4cccc(F)c4)nn23)CC1 | ? | 10µM | . | . | 12µM | .
O=C(NCCN1CCOCC1)c1cccc(S(=O)(=O)N(Cc2ccccc2)c2ccccc2)c1 | . | . | / | / | . | .
Cn1nnnc1SCc1cccc2ccccc12 | . | . | . | . | . | .
CC(=O)c1c(C)[nH]c(C(=O)N2CCN(S(=O)(=O)c3ccc(C)cc3C)CC2)c1C | ? | . | / | / | ? | .
CN1CCN(C(=O)c2cc3sc4ccccc4c3s2)CC1 | . | . | 39 | . | . | .
COc1ccc(CCn2c(C3CCCCC3)nc3c(c(=O)c4ccccc4n3C)c2=O)cc1OC | 4.7µM | ? | . | . | 3.3µM | ?
COC(=O)c1cccc(C23CC4(C2)[C@H](CN(Cc2ccc(-c5ccccc5)cc2)[C@@H]4c2ccccc2)C3c2ccc(Cl)nc2)c1 (stereo partly specified) | ? | . | . | . | ? | .
CC[C@@]1(C(=O)OC)N[C@H](CN(C)C(=O)COC)[C@@H]2C(=O)N(C)C(=O)[C@@H]21 | / | . | / | / | / | .
CCCCCn1c(=S)[nH]c2ncccc2c1=O | 9.3µM | . | . | . | . | .
COc1ccccc1Cc1c(-c2ccc(Cl)cc2)nc2ccc(C)cn12 | / | / | / | / | / | .
COc1ccc(-c2nn(-c3cccc(F)c3)c3c2cnc2cc(OC)c(OC)cc23)cc1 | / | / | / | / | / | .
CCOc1ccc(NC(=O)Nc2ccc3snnc3c2)cc1 | / | / | / | / | / | .
Cc1ccc(CCNC(=O)c2ccc(Nc3nc4ccccc4n4nnnc34)cc2)cc1 | / | / | / | / | / | .
COC(=O)c1c(-n2c(C)cc(C=O)c2C)sc2c1CCCC2 | ? | . | . | . | 10.4µM | -75.9
CCCC1(C(=O)OC)NC(c2ccc(OC)cc2OC)C2C(=O)N(c3cccc(C(C)=O)c3)C(=O)C21 (stereo unspecified) | . | ? | . | . | ? | .
CC1(C)CC(=O)C(C=Nc2ccc3c(c2)OCO3)=C(O)C1 | / | . | 39.1 | 81.4 | . | .
SMILES | Pf growth 96h | HCV inh | Cycloheximide cs | Shiga toxin inh | Pf growth 48h | HCMV inh
Cc1[nH]c2ccccc2c1C(=O)CN1CCCCC1C (stereo unspecified) | 14.7µM | . | . | . | . | .
CCN(CC)C(=O)C1c2ccccc2Oc2ccccc21 | 5.22µM | ? | . | . | . | .
CC12CN3CCN(CC(C3)/C1=N\NC(=O)Nc1cccc(Cl)c1)C2 | ? | . | 26 | . | . | .
CSCC[C@H](N)C(=O)N1CCC(C(=O)N[C@H](C)C(=O)NC(C)c2ccccc2)CC1 (stereo partly specified) | . | . | . | . | ? | .
S=C(NCc1ccccn1)Nc1cccc(Cl)c1 | . | . | 13 | . | . | .
CC1CCc2nn(CC(=O)NC3CCCC(C)C3C)cc2C1 (stereo unspecified) | 0.37µM | ? | . | . | . | .
O=C(Nc1cccc(-c2nc3ccccc3c(=O)o2)c1)c1ccccc1 | ? | . | . | . | . | .
COc1ccc(CN2C(=O)/C(=C/c3ccncc3)SC2=S)cc1 | ? | ? | . | . | . | -72

Bioassay records deposited in PubChem by National Center for Advancing Translational Sciences (NCATS).
